BH1578 lux ind = inducers of Vibrio cholerae quorum light production without autoinducers; V. cholerae BH1578 lux reporter, luminescence, 6 h; activation, % at 18.7 µM; hit rate 0.16% among 350,000; AID 588436; in the data active = activation mostly above about 9.7%, no sharp cut-off
PrPC TRFRET = cell surface PrPC inhibition, primary TR-FRET screen. P04156. TR-FRET read-out. inhibition, % at 13.8 µM. hit rate 0.43% among 370,000; in the data active = inhibition above about 24%
Mtb FBA inh = Mtb fructose-bisphosphate aldolase inhibition. hit rate 2.3% among 360,000. purified M. tuberculosis FBA, fluorescence read-out. inhibition, % at 1 µM. P9WQA3
Target sequence (P9WQA3 whole entry, looked up): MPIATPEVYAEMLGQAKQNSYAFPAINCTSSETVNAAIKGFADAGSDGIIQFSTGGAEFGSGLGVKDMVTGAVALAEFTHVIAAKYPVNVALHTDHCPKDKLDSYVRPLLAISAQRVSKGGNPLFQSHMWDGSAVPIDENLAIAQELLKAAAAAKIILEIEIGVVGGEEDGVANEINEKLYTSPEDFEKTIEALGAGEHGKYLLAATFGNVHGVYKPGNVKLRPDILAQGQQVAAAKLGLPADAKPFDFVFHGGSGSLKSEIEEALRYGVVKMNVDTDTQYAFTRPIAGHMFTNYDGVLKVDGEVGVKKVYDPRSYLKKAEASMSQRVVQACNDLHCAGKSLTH
GDH-TPI counter-1 = inhibits GDH-TPI coupling enzymes, artifact for Mtb FBA screen. GDH-TPI coupled enzyme counterscreen, NADH absorbance. inhibition, % at 4.8 µM. hit rate 1.2% among 360,000; in the data active = inhibition above about 30%
3CLpro inhibitor = SARS-CoV 3CLpro protease inhibition; P0C6X7; recombinant SARS-CoV 3CLpro, quenched FRET peptide cleavage; inhibition, % at 6 µM; hit rate 0.14% among 290,000; AID 1706; in the data active = inhibition above about 12%
Mtb FBA confirm = confirmation of M. tuberculosis fructose-bisphosphate aldolase inhibitors; hit rate 78% among 5,600; AID 651616; shares compounds with Mtb FBA inh; purified M. tuberculosis FBA, fluorescence read-out; inhibition, % at 1 µM
GDH-TPI counter-2 = GDH-TPI inhibition counter-screen for FBA inhibitors | shares compounds with Mtb FBA inh | AID 652141 | hit rate 81% among 5,600 | inhibition, % at 1 µM | GDH-TPI coupled enzyme counterscreen, fluorescence; in the data active = inhibition above about 10%
Numbers stand for hits; - = inactive; . = no result shown; + = active, no number. Hits are enriched below; roughly 3.9% of the tested compounds scored in any of these assays. Rule as the data show it, unless noted: active = inhibition above about 27%; inactive = the rest.

SMILES	BH1578 lux ind	PrPC TRFRET	Mtb FBA inh	GDH-TPI counter-1	3CLpro inhibitor	Mtb FBA confirm	GDH-TPI counter-2
O=C(Cn1c(=O)oc2ccccc21)Nc1n[nH]c(=S)s1	-	-	-	-	-	.	.
Cc1cnc(NC(=O)Nc2ccccc2)c(C)n1	-	-	59	-	-	-	-
COCCNC(=O)/C(C#N)=C/c1c(N2CCCCCC2)nc2ccccn2c1=O	-	-	87	-	-	45	47
c1ccc(-n2cc(CN3CCCC3)c(-c3ccc4c(c3)OCO4)n2)cc1	-	-	-	-	-	.	.
CC1(C)CC(=O)C2=C(C1)N(CCN1CCOCC1)C1=C(C(=O)CC(C)(C)C1)C2c1cccc(Cl)c1	-	-	30	-	-	-	-
COc1ccc(OC)c(S(=O)(=O)N2CCC(C(=O)N3CCCC3)CC2)c1	-	-	-	-	-	.	.
CCCCN(C(=O)c1ccc2c(c1)S(=O)(=O)N=C1CCCCCN12)c1c(N)n(CCCC)c(=O)[nH]c1=O	-	-	-	-	.	.	.
CCCCN(C)C(=O)c1nc2ccccn2c1CN1CCC[C@H]1CO	-	-	-	-	-	.	.
Cc1cccc(C)c1NC(=O)Cc1cccs1	-	-	-	-	-	.	.
CCOc1ccc(/C=N/NC(=S)NC2CC3CCC2C3)cc1 (stereo unspecified)	-	-	31	-	-	-	-
O=c1oc(CCO)cc2ccc(C#Cc3ccsc3)cc12	-	-	45.4	-	.	82.2	52.1
CCCN1C(=O)c2ccccc2NC1c1ccc(OC)cc1OC (stereo unspecified)	-	-	81	-	-	45	43
CCOC(=O)c1[nH]c2ccc(OC)cc2c1NC(=O)OC	-	-	38	-	-	+	146
CSCC[C@H](NC(=O)Cc1c(C)c2c(cc(C)c3c(C)coc32)oc1=O)C(=O)O	-	-	53	-	-	+	187
CC(OC(=O)c1ccccc1NCCO)C(=O)NC1CCCCC1C (stereo unspecified)	-	-	96	-	.	-	-
O=C1CCC[C@H]2C[C@H](NCc3cccc(F)c3)CC[C@]23CCCN13	.	-	.	.	.	.	.
COCCNC(=O)C(C#N)c1nc2ccccc2nc1N1CCCCCC1 (stereo unspecified)	-	-	37	-	-	-	-
CCOc1c2ccoc2nc2c(OC)c(OC)ccc12	-	-	67	-	-	+	175
CC(=O)c1ccc(-c2ccc(C(=O)N(C)Cc3nc4ccccc4c(=O)[nH]3)o2)cc1	-	-	89	-	.	-	-
COc1ccc(-c2oc3ccccc3c2C(=O)Oc2ccccc2)cc1	-	-	90.5	-	-	28.8	26.6
Nc1cc(N)nc(SCC(=O)NC2CCCCCCC2)n1	-	-	-	-	.	.	.
O=C(NCc1ccco1)/C(=C\c1ccccc1)NC(=O)c1ccccc1	-	-	-	-	-	.	.
CCNC(=S)NNC(=O)c1cc(-c2cccc(OC)c2)nc2ccccc12	-	-	-	-	-	.	.
Cc1nc2nc(COc3ccccc3)nn2c(C)c1Cl	-	-	39	-	-	+	189
CCCc1cc(=O)oc2cc(C)cc(OC(C)C(=O)NCC(O)c3ccccc3)c12 (stereo unspecified)	-	-	76	-	-	-	-
SMILES	BH1578 lux ind	PrPC TRFRET	Mtb FBA inh	GDH-TPI counter-1	3CLpro inhibitor	Mtb FBA confirm	GDH-TPI counter-2
O=C(Nc1ccccc1)C1=C[C@@H](c2ccc(C(F)(F)F)cc2)C[C@@H](OCc2ccc(CO)cc2)O1	-	-	-	-	-	.	.
CC(=O)c1cc(CN2CCC(n3nccc3NC(=O)c3ccccc3)CC2)cs1	.	-	-	-	-	.	.
CCOC(=O)Cc1csc(NS(=O)(=O)c2ccc3c4c(cccc24)C(=O)N3CC)n1	-	-	-	-	-	.	.
Cc1ccc(S(=O)(=O)N2CCC(C(=O)Nc3ncccc3O)CC2)cc1	-	-	-	-	.	.	.
COc1cccc(-c2ccc(CC[C@H]3O[C@H]4CC[C@H](CO)O[C@H]4C[C@H]3NS(C)(=O)=O)cc2)c1	.	-	.	.	.	.	.
CCCOc1ccc(C(=O)NNC(=S)NC(=O)c2cc(-c3ccc(Cl)cc3)nc3ccccc23)cc1	-	-	-	-	-	.	.
COc1ccc(NC(=O)C2(C)Cc3c(-c4ccc(N(C)C)cc4)ccnc3O2)cn1 (stereo unspecified)	-	-	40	-	.	129	103
